Only some compounds are listed: those with a hit (about 3.5% of all), similar ones and a draw of the others.
GPR151 activ – activators of human GPR151; hit rate 1% among 650,000; PathHunter beta-arrestin GPR151 cells, luminescence; activation, % at 11.2 µM; Q8TDV0; in the data active means activation above about 4.9%;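 further: 0% = median of compound wells and 100% = cells with positive control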
FBW7 activator – activators of human E3 ligase FBW7; AlphaScreen FBW7–phospho-cyclin E peptide binding, activator screen; normalized activity (activation), % at 26.1 µM; hit rate 0.13% among 650,000; Q969H0; in the data active means normalized activity above about 1.9%;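 further: purified mutant Fbw7 with reduced substrate affinity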
Target sequence (Q969H0 whole entry, looked up): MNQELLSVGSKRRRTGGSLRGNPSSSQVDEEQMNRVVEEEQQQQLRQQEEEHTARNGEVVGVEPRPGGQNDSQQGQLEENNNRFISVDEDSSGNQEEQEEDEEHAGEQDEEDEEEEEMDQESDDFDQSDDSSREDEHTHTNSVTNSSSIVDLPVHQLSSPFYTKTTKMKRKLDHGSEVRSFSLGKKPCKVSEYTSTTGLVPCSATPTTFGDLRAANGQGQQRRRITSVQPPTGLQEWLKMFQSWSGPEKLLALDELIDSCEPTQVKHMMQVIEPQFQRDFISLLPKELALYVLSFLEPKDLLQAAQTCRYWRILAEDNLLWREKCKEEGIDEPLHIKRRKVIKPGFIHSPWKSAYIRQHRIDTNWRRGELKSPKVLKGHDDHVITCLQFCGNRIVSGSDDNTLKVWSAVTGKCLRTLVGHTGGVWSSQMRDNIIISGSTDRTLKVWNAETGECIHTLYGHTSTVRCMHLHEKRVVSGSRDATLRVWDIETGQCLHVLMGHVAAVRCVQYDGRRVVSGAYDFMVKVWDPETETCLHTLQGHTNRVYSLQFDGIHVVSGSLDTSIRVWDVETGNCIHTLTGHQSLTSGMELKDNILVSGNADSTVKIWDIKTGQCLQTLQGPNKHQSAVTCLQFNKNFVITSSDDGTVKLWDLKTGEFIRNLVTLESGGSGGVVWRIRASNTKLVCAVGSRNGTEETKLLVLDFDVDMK
MITF primary – human MITF inhibition, primary screen. O75030. AlphaScreen MITF homodimerization, bead proximity signal. inhibition, % at 2.6 µM. hit rate 0.91% among 650,000; in the data active means inhibition above about 50%;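 further: 0% = vehicle wells with protein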
TEAD-YAP block – TEAD-YAP interaction inhibition; inhibition, % at 9.12 µM; HEK-TIYL cells, TEAD-Gal4/YAP UAS-luciferase luminescence; hit rate 1.4% among 640,000; AID 1259422; in the data active means inhibition above about 32%;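 further: 0% = median of test compound wells and 100% = reference inhibitor wells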
MITF inh conf – human MITF inhibition, confirmation. shares compounds with MITF primary. AlphaScreen MITF homodimerization, biotin/His-MITF beads. hit rate 16% among 4,700. inhibition, % at 2.6 µM;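 active means inhibition above a cutoff derived from the DMSO control wells, cut at about 28% in these data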;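 further: 0% = MITF dimer wells with DMSO only; inhibitors lower the bead chemiluminescence by keeping MITF from dimerizing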
AlphaScreen intf2 – counter-screen: compounds optically interfering with AlphaScreen; hit rate 7.6% among 4,700; shares compounds with MITF primary; LysRS AlphaScreen counterscreen, signal interference, triplicate; AID 1259376; inhibition, % at 2.6 µM;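 active means inhibition above a cutoff derived from the DMSO control wells, cut at about 30% in these data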
* marks the source's active call; other numbers are inactive results; nt = not tested or not shown; ! = not active in a repeat.

SMILES	GPR151 activ	FBW7 activator	MITF primary	TEAD-YAP block	MITF inh conf	AlphaScreen intf2
COc1cc(-c2nc(Nc3ccc(OCc4ccccc4)cc3)c3ccccc3n2)cc(OC)c1OC	0	0	5	10	nt	nt
COc1cccc(CNC(=O)c2cc3oc4ccccc4c3n2C)c1	0	0	5	18	nt	nt
OC1/C(=C/c2ccc3c(c2)OCO3)Oc2ccccc21 (stereo not given)	1	0	53*	-2	-5	-4
COc1ccc(Cl)cc1NC(=O)c1cc(S(=O)(=O)NCc2ccco2)ccc1F	-2	0	-4	-8	nt	nt
O=C(NCCOc1ccccc1)c1cccc(Nc2ccncn2)c1	1	0	81*	-55	-1	3
Cc1ccc(S(=O)(=O)NC(=O)COc2cccc3ccccc23)c(C)c1	2	0	1	-5	nt	nt
Cc1ccc2cc(CN(C(=O)c3cnccn3)C3CCCC3)c(Cl)nc2c1	0	0	-4	-8	nt	nt
COc1cc(Nc2ncnc3c2c(-c2ccccc2)cn3-c2ccc(F)cc2)cc(OC)c1OC	2	0	2	-11	nt	nt
Cc1ccc(CN2CCN(C(=O)c3cccnc3)CC2)cc1	-1	0	54*	9	-3	-6
N#Cc1ccc(NC(=O)CN2C(=O)C3CCCN3C(=O)c3ccccc32)cc1 (stereo not given)	0	0	72*	-8	-23	0
CN1CCN(CCOCCOc2ccc(C(C)(C)C)cc2)CC1	1	0	65*	3	4	19
Cn1c(O)c(N=NC(=O)C(=O)Nc2cccc(C(=O)O)c2)c2ccccc21	1	0	-5	-11	nt	nt
C=C(C)CNC(=S)Nc1ccccc1	4	0	77*!	-11	-8	-8
O=C(Nc1nn[nH]n1)C12CC3CC(C1)CC(c1ccccc1)(C3)C2	-2	1	53*	8	10	18
c1cc(-n2cnc3c(NCCN4CCOCC4)nc(NCCN4CCOCC4)nc32)cs1	1	0	4	16	nt	nt
CC(C)CC(C(=O)NC(c1ccccc1)c1c(O)ccc2ccccc12)N1C(=O)c2ccccc2C1=O (stereo not given)	1	0	-12	-3	nt	nt
COC(=O)CCN1CCN(S(=O)(=O)c2ccccc2Br)CC1	0	0	85*	7	-4	-1
COc1cccc(C(=O)N2CCN(Cc3ccncc3)CC2)c1	-1	0	68*	-3	15	17
COc1ccc(Br)cc1/C=C/C(=O)NC(=S)Nc1ccccc1C(N)=O	1	0	-11	10	nt	nt
Cc1ccc(S(=O)(=O)N2CCN(Cc3ccccc3C(F)(F)F)CC2)cc1	2	0	67*	-38	4	12
COc1ccc(CN2CCN(Cc3ccc4c(c3)OCO4)CC2)c(OC)c1OC	1	0	79*	6	10	15
COc1cc(OC)cc(C(=O)N2CCN(Cc3ccccc3[N+](=O)[O-])CC2)c1	-2	0	61*	7	-4	9
c1ccc(CN2CCN(C3CCCC3)CC2)nc1	-1	0	74*	-9	11	10
CCN1CCN(C(=O)C2CCN(Cc3ccc(Cl)c(Cl)c3)CC2)CC1	-1	1	63*	3	-15	-5
CCCNC(=O)c1ccc2c(c1)NC(=O)c1ccccc1S2	1	0	-2	-1	nt	nt
SMILES	GPR151 activ	FBW7 activator	MITF primary	TEAD-YAP block	MITF inh conf	AlphaScreen intf2
COc1ccc(-c2nc3c(c4c2C[C@H](c2ccccc2)OC4)CN(C(=O)N[C@@H](C)c2ccccc2)CC3)c(C)c1	-1	0	-5	nt	nt	nt
Cc1ccc(NC(=O)C2Cc3ccccc3CN2S(=O)(=O)c2cccs2)c(C)c1 (stereo not given)	0	0	9	0	nt	nt
Cc1ccc(/C=C/C(=O)Nc2ccccc2Cl)o1	-1	0	52*	-44	24	26
COc1ccccc1Cn1c(=O)c2cccnc2n(CC(=O)Nc2ccc(F)cc2)c1=O	-1	0	1	5	nt	nt
CN1CCN(CCOCCOc2cccc(Cl)c2Cl)CC1	-1	0	51*	-5	5	14
CC(=O)c1ccc(NS(=O)(=O)c2ccc(-c3cc(C)no3)cc2)cc1	1	0	-7	-7	nt	nt
CCOC(=O)c1cc(C)sc1NC(=O)c1cc(-c2ccc(CC(C)C)cc2)nc2ccccc12	0	0	0	3	nt	nt
Cn1c(CN2CCN(C(=O)c3cc(=O)c4ccccc4o3)CC2)nc2ccccc21	0	0	86*	9	2	14
